Test results taken from PubChem BioAssay (NCATS).
A number with no mark means an inactive call. Records with an inconclusive call do not appear. Entries that show only a call come without a potency. Activity calls are given as the source filed them. Calls come from the whole dose curve; as a rule, active = well fitted curve in the direction sought with a large enough effect; inconclusive = small, poorly fitted or top-dose-only effect, or another doubt; inactive = no such curve, though single readings can be large; an effect the other way counts as inactive or inconclusive.

How the values were obtained:
[1] = Quantitative High-Throughput drug screen in 47 multiple myeloma cell lines against the NCATS MIPE library collection: KMS11_JCRBsus cell viability assay (AID 1919873); note: nearly all actives have a fitted effect of over 50% in size; note: potency is the fitted concentration of half-maximal effect
In short: (§1)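 Viability after 48 h drug exposure was measured as ATP-dependent luminescence. Cells, 500 per well, sat at 37 °C under 5% CO2; DMSO wells set 100%, media-only wells 0%.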

[2] = biological target: Cytochrome P450 2C19 (Homo sapiens) (UniProt P33261); test: qHTS for inhibitors of CYP2C19 against the NCATS DSHEA and TCM libraries (AID 1919974); settings: CYP2C19 enzyme inhibition, luminescence qHTS;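 note: luminescence from luciferin released by CYP2C19 oxidation of a pro-luciferin substrate; potency is the fitted concentration of half-maximal effect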
In short: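 Luminescent P450-Glo readout. Enzyme plus pro-luciferin substrate in manufacturer buffer (typically 100 mM KPO4); 15 min RT preincubation; 1x NADPH regenerating system, 30-45 min RT in the dark; detection reagent 30 min.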

[3] = KB-3-1 P-gp reporter qHTS against the NCATS DSHEA and TCM libraries (AID 1919975)
In short: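 Parental KB-3-1 cells, 500 cells/well, in DMEM with 10% FBS, exposed 72 h at 37 C to compounds in concentration-response. Viability read by CellTiter-Glo luminescence after 30 min at room temperature.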

[4] = qHTS Counterscreen for compound interference against the NCATS DSHEA and TCM libraries (AID 1919978); settings: firefly luciferase detection reagent interference, luminescence;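 note: compounds preincubated with 1 µM D-luciferin or buffer before detection reagent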
In short: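 Firefly luciferase detection reagent was added after compounds (19.5 nM–39.8 uM final) had been incubated 15 min at room temperature with 1 uM D-luciferin or with 100 mM phosphate buffer alone. Luminescence was read after 30 min at room temperature.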

[5] = Dual reporter qHTS for agonist of Pregnane X Receptor (hPXR) against the NCATS DSHEA and TCM libraries: Fluorescence readout (AID 1920058)
In short: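 hPXR-Luc HepG2 cells (2000/well) in phenol red-free medium with charcoal-stripped FBS attached for 5 h, then were exposed to compounds for about 24 h at 37 °C. Viability was read by CellTiter-Fluor fluorescence (Ex/Em 405/540 nm) after 1 h.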

[6] = Quantitative High-Throughput drug screen in 47 multiple myeloma cell lines against the NCATS MIPE library collection: KMS28BM_JCRB cell viability assay (AID 1919874); note: nearly all actives have a fitted effect of over 35% in size; note: potency is the fitted concentration of half-maximal effect
In short: as §1

Cytochrome P450 2C19 (Homo sapiens), sequence (P33261 whole entry, looked up): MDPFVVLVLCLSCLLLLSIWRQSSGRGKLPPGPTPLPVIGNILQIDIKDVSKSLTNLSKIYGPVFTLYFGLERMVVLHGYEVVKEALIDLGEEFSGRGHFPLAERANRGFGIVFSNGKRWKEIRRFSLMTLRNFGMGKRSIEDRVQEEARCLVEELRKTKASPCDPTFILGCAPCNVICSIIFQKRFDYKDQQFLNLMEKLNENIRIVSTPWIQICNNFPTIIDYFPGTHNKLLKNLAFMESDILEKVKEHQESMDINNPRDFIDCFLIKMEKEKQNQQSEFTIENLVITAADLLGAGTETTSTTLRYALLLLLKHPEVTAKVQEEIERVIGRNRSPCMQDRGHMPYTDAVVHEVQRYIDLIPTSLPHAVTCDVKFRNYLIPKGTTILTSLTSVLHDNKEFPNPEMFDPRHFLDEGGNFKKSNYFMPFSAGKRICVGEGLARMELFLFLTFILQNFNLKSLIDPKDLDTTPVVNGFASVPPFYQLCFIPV

O=c1cc(-c2ccc(O)cc2)oc2cc(O)cc(O)c12
Potency [1]: 20.9 µM (active)
Potency [2]: 6.31 µM (active)
outcome [3]: inactive
max response [4]: -0.0344%
outcome [5]: inactive

CCn1c(C(=O)N(C2CC2)C2CC2)cc2c3c(ncn3C)c(Nc3cc(C)n(C)n3)nc21
Potency [6]: inactive

CCC(=O)O[C@]1(C(=O)CO)CC[C@H]2[C@@H]3CCC4=CC(=O)CC[C@]4(C)[C@@H]3CC[C@@]21C
Potency [1]: 0.209 µM (active)
Potency [6]: inactive

O=c1cc(-c2ccccc2)oc2cc(O)c(O)c(O)c12
Potency [6]: inactive

CO[C@@H](C(=O)N1Cc2[nH]nc(NC(=O)c3ccc(N4CCN(C)CC4)cc3)c2C1)c1ccccc1
Potency [6]: 1.66 µM (active)

NC1=N[C@@]2(c3cc(NC(=O)c4ccc(F)cn4)ccc3F)COC[C@@H]2CS1
Potency [1]: 23.5 µM (active)
Potency [6]: 18.7 µM (active)

O=c1ccn([C@@H]2O[C@H](CO)[C@H](O)[C@H]2O)c(=O)[nH]1
Potency [6]: inactive

O=C(NC1CCOCC1)c1ccc(-c2cc(-c3cn[nH]c3-c3ccccn3)ccn2)cc1
Potency [1]: inactive
Potency [6]: inactive

CC#CCn1c(N2CCC[C@@H](N)C2)nc2c1c(=O)n(Cc1nc(C)c3ccccc3n1)c(=O)n2C
Potency [1]: inactive
Potency [6]: inactive

Cc1ccc(F)c(NC(=O)Nc2ccc(-c3cccc4[nH]nc(N)c34)cc2)c1
Potency [1]: 5.26 µM (active)
Potency [6]: 8.33 µM (active)

Cc1ccn(-c2ccc(-c3ncco3)cc2)c(=O)c1-c1ccc2nc(N)ncc2c1
Potency [6]: inactive

C=CCc1ccc(O)c(-c2ccc(O)c(CC=C)c2)c1
Potency [6]: 23.5 µM (active)

CC[C@H]1OC(=O)[C@H](C)C(=O)[C@H](C)[C@@H](O[C@H]2O[C@H](C)C[C@H](N(C)C)[C@@H]2O)[C@](C)(OC)C[C@@H](C)C(=O)[C@H](C)[C@H]2N(CCCCn3cnc(-c4cccnc4)c3)C(=O)O[C@]12C
Potency [1]: 16.6 µM (active)
Potency [6]: inactive

CC=CCC=CCCC(=O)[C@H]1O[C@@H]1C(N)=O
Potency [1]: 20.9 µM (active)
Potency [6]: 14.8 µM (active)

CCC(=O)NC[C@H](Cc1ccc(OCCc2nc(-c3ccccc3)oc2C)cc1)NC(C)=CC(=O)c1ccc(C(F)(F)F)cc1
Potency [6]: inactive

Nc1ncnc2c1nc(Cl)n2[C@@H]1O[C@H](CO)[C@@H](O)[C@@H]1O
Potency [1]: 20.9 µM (active)
Potency [6]: 13.2 µM (active)

O=c1c(O)c(-c2ccc(O)cc2)oc2cc(O)cc(O)c12
Potency [6]: 4.69 µM (active)

CC1(C)Cc2c(sc(NC(=S)NC(=O)c3ccccc3)c2C(=O)O)CO1
Potency [1]: inactive
Potency [6]: inactive

COC[C@@H](c1ccc(C(F)(F)F)cc1)N1CCN(C2(C)CCN(C(=O)c3c(C)ncnc3C)CC2)C[C@H]1C
Potency [1]: inactive
Potency [6]: inactive

CCCCCNC(=O)N1CCC(CN(Cc2ccc(Cl)cc2)Cc2ccc([N+](=O)[O-])s2)C1 (stereo unspecified)
Potency [6]: 18.7 µM (active)

C[N+](C)(C)CC(=O)O
Potency [1]: inactive
Potency [6]: inactive

O=c1cc(N2CCOCC2)oc2c(-c3cccc4c3sc3ccccc34)cccc12
Potency [6]: 3.72 µM (active)

CC(C)OC(=O)C(C)(C)Oc1ccc(C(=O)c2ccc(Cl)cc2)cc1
Potency [6]: inactive

O=C(O)c1ccc(-c2cc3cccnc3c(-c3ccc4nonc4c3)n2)cc1
Potency [1]: 26.4 µM (active)
Potency [6]: 26.4 µM (active)

Oc1ccc(C2CCN(c3ccnc4ccccc34)CC2)cc1O
Potency [1]: 18.7 µM (active)
Potency [6]: 4.69 µM (active)

COc1cc(NC(=O)c2ccc(-c3ccc(Cl)cc3)o2)cc(OC)c1
Potency [1]: inactive
Potency [6]: inactive

C[C@H](NC(=O)C(=O)Nc1ccccc1C(C)(C)C)C(=O)N[C@@H](CC(=O)O)C(=O)COc1c(F)c(F)cc(F)c1F
Potency [6]: inactive

Cc1cnc(C(=O)O)c[n+]1[O-]
Potency [1]: inactive
Potency [6]: inactive

CC[C@H]1OC(=O)[C@H](C)[C@@H](O[C@H]2C[C@@](C)(OC)[C@@H](O)[C@H](C)O2)[C@H](C)[C@@H](O[C@@H]2O[C@H](C)C[C@H](N(C)C)[C@@H]2O)[C@](C)(O)C[C@@H](C)CN(C)[C@H](C)[C@@H](O)[C@]1(C)O
Potency [1]: inactive
Potency [6]: inactive

O=C(NCc1ccncc1)C12C[C@H]3C[C@@H](C1)CC(c1ccc(Cl)cc1)(C3)C2
Potency [1]: 14.8 µM (active)
Potency [6]: 18.7 µM (active)
